Screening data from PubChem.
GAA glycogen = GAA glycogen-cleavage inhibition or activation; AID 2100; actives 0.38% (n = 300,000); Potency, µM (doses to about 76.4 µM), for inactives: at the top dose activity change, negative = inhibition, actives largely listed as inhibitors; P10253; recombinant GAA, glycogen substrate, Amplex Red glucose oxidase fluorescence;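 also: potency is read from the fitted curve at half-maximal effect; 0% = full enzyme reaction and -100% = no-enzyme basal signal; the screen sought inhibitors and activators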
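Recombinant enzyme (4 nM final) with compounds titrated up to 77 uM and bovine liver glycogen (30 ug) in citrate pH 5.0, 0.01% Tween-20, 37 C 40 min. Released glucose detected by Amplex Red/glucose oxidase (Ex 573/Em 610); AC50 from Hill fits.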
GAA inhib = blocks human lysosomal alpha-glucosidase. Potency, µM (top dose mostly 76.9 µM), for inactives: at the highest dose activity change, negative = inhibition, usual class: inhibitors. P10253. AID 1466. actives 0.005% (n = 200,000). purified human GAA, 4-MU-alpha-glucoside fluorescence;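 also: potency is read from the fitted curve at half-maximal effect; plate controls were uninhibited enzyme wells for no effect and no-enzyme background for full effect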
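Human enzyme at 4 nM with 400 uM 4-methylumbelliferyl-alpha-D-pyranoside, citrate/phosphate buffer pH 5.0, 0.005% Tween-20, 20 min at room temperature. Compounds up to 77 uM. 4-MU fluorescence (Ex 365/Em 440) read after NaOH/glycine stop; AC50 from Hill fit.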
FBPA coupling cs = coupling enzyme interference in Giardia aldolase counter-screen; actives 0.67% (n = 290,000); coupling enzyme system counterscreen, AmpLite Red fluorescence; activity change, negative = inhibition, % at 58.2 µM, hits read low; in the data active = activity change below about -30%
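Activity here indicates interference with the coupling reaction, not aldolase inhibition. Compounds at 57.5 uM final met coupling enzymes for 10 min at RT; substrate and AmpLite Red detection followed, with a 525/598 nm fluorescence read after 20 min.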
GAA spleen mod = inhibits or activates alpha-glucosidase in human spleen homogenate | actives 0.006% (n = 240,000) | Potency, µM (series often up to 79.9 µM), inactives show top-dose activity change, negative = inhibition, usual class: inhibitors | human spleen homogenate, 4-MU-alpha-glucoside fluorescence | P10253;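 also: potency is read from the fitted curve at half-maximal effect; 0% = enzyme with vehicle and -100% = no enzyme basal signal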
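Compounds were titrated against alpha-glucosidase in spleen homogenate at pH 5.0, with 1 mM 4-methylumbelliferyl substrate for 40 min at 37 C. Reactions were quenched with pH 10 NaOH/glycine and fluorescence measured.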
B2AR arrestin = agonists driving beta-arrestin recruitment to human beta2-adrenergic receptor; AID 492947; actives 0.02% (n = 330,000); beta-arrestin recruitment to beta2AR, cell-based reporter; Potency, µM (series often up to 46.1 µM), for the others: at the top dose activation, usual class: activators;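 also: potency is read from the fitted curve at half-maximal effect; 0% = DMSO controls and full agonism = EC100 isoproterenol or metaproterenol; nearly all actives have a fitted effect of over 65% in size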
Target sequence (P07550 whole entry, looked up): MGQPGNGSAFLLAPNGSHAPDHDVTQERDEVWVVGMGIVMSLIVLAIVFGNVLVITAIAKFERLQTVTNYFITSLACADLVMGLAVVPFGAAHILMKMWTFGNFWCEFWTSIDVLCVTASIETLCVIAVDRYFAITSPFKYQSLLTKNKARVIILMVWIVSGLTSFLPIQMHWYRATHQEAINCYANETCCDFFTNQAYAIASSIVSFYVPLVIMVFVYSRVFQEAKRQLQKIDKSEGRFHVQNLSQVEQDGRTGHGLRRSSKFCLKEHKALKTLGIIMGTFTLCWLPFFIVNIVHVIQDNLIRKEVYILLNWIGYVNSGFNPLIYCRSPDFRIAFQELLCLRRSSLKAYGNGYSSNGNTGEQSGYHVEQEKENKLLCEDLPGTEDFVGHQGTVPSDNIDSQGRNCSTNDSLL
Numbers without * were called inactive; ? = inconclusive; nt = no result given; [ ] = remark or other dose. Sampled rows, rich in hits. Any-hit rate of the full collection: about 0.85%. Unless noted, calls follow the shape of the dose curve; as a rule, active = well fitted curve in the direction sought with a large enough effect; inconclusive = small, poorly fitted or top-dose-only effect, or another doubt; inactive = no such curve, though single readings can be large; an effect the other way counts as inactive or inconclusive. Unless noted, % is scaled to controls: 0 for no effect and ±100 for the full control effect.

SMILES | GAA glycogen | GAA inhib | FBPA coupling cs | GAA spleen mod | B2AR arrestin
CCC(=Nc1ccc(N)cc1)C1=C(O)C(C(=O)OC)C(C)(C)CC1=O (configuration not stated) | ? | -18% | -48* | 0% | 0%
O=C1CCc2cc(S(=O)(=O)N3CCN(c4cccc(C(F)(F)F)c4)CC3)ccc2N1 | -5% | -4% | 3 | -3% | 0%
COc1ccc(C(O)(C(=O)NNc2ccc(C)cc2)c2cccs2)cc1 (configuration not stated) | 20µM* | -2% | -5 | 1% | 0%
CC1CCC2C(=O)OC(CN3C(=O)c4ccccc4C3=O)CN2C1c1ccc(Br)cc1 (configuration not stated) | nt | nt | -2 | 4%[17.4 µM] | nt
S=C(NCc1ccco1)N/N=C/c1ccc(Cl)cc1 | 11% | -2% | 1 | -12% | 0%
CCN=c1scc(C)n1/N=C/c1ccc(O)c(O)c1O | 16µM* | -9% | -37* | -16% | 0%
S=c1c2c(nc3nc[nH]n13)CCC2 | 14% | nt | -36* | -9% | 13%
Cc1cc(N2CCOCC2)nc2ccc(NC(=O)CCC(=O)N3CCC(C)CC3)cc12 | 8% | -3% | -33* | 3% | 0%
COC(=O)[C@@]1(Cc2ccccc2-c2ccco2)C=C[C@H](C)[C@@H](c2ccccc2)N1C(=O)C(F)(F)F | nt | nt | 2 | 8% | nt
COc1cccc([C@H](O)Cn2cc(-c3cccc(CON=C(C)C)c3)nn2)c1 | nt | nt | 2 | 0%[17.4 µM] | nt
CCCCC/C=C\C\C=C/C=C/C=C/[C@@H](O)[C@@H](O)CCCC(=O)O | nt | nt | 3 | -6% | nt
CCOC(=O)Cn1cnc2c(nnn2-c2ccc(F)cc2)c1=O | 50µM* | nt | -2 | nt | 0%
Cc1c(NS(=O)(=O)c2cccs2)cccc1-c1nc2cccnc2s1 | -1% | nt | 7 | -2% | 0%
CCOC(=O)C1CCN(C(=O)c2c(C)oc3c2C(=O)c2ccccc2C3=O)CC1 | -2% | 2% | -47* | 3% | 0%
O=C1/C(=N\S(=O)(=O)c2cccs2)C([n+]2ccc(CCCc3ccccc3)cc2)=C([O-])c2ccccc21 | 8% | 1% | -35* | 1% | -1%
CC1=NNC(=O)C1CC(=O)N/N=C/C(Br)=C/c1ccccc1 (configuration not stated) | ? | nt | 3 | 12% | -1%
O=C1NC(=S)S/C1=C/c1ccc(N2CCOCC2)o1 | ? | -1% | -51* | -7% | 0%
COC(=O)N1CCC[C@@]2(CCN(c3ccccn3)C2)C1 | nt | nt | -2 | -8% | nt
O=C(Nc1ncnc2c1ncn2[C@@H]1O[C@@H]2COP(=O)(O)O[C@H]2[C@H]1O)c1ccccc1 | nt | nt | -1 | 1% | nt
CC12CN3CC(C)(CN(C1)C3c1ccc3ccccc3c1O)C2=O (configuration not stated) | -2% | -5% | -48* | 7% | -1%
O=c1cc(-c2ccc(C3CCCCC3)cc2)[nH][nH]1 | 16µM* | -3% | 3 | 9% | 0%
COc1c(-c2coc3cc4c(cc3c2=O)CC(O)C(C)(C)O4)ccc2c1C=CC(C)(C)O2 (configuration not stated) | nt | nt | 1 | 9% | nt
COc1ccc(NCN2C(=O)C3C4C=CC(C4)C3C2=O)cc1 (configuration not stated) | 28µM* | -2% | 0 | -4% | 0%
CC(CN1CCOCC1)OC(=O)c1ccccc1 (configuration not stated) | 6% | 1%[15.4 µM] | 6 | -1% | 0%
COc1ccc(C(=O)COC(=O)CN2CC(=O)Oc3ccccc32)cc1Br | 3.1µM* | 6% | -1 | -4% | 0%
SMILES | GAA glycogen | GAA inhib | FBPA coupling cs | GAA spleen mod | B2AR arrestin
Cc1ccc(O)c(NC(=O)c2cccc(NC(=O)c3ccco3)c2)c1 | 13µM* | -6% | -3 | 1% | 0%
CCOc1ccc(NC(=O)N(CCN2CCOCC2)Cc2ccc3c(c2)CCCN3CC)cc1 | 8.9µM* | 0% | -2 | -14% | 0%
CC1=CC(C)(C)Nc2ccc(OC(=O)CN3C(=O)c4ccccc4C3=O)cc21 | 2% | -5% | -2 | 0% | -1%
COc1cccc(CNS(=O)(=O)c2ccc(S(=O)(=O)N3CCCC3)cc2)c1 | 5µM* | 1% | -53* | 1% | 0%
Oc1ccc(/C=N/Nc2ncc(Br)cn2)c(O)c1 | 28µM* | -9% | 3 | 8% | -2%
COc1cc(/C=N/NC(=O)c2cn(-c3cccc(C)n3)cn2)ccc1O | 25µM* | -32% | 2 | -4% | 0%
COc1ccc(NC(=O)NNC(=O)C(O)(c2ccccc2)c2ccccc2)cc1 | -7%[76.3 µM] | nt | -1 | nt | 0%
N#Cc1ccccc1S(=O)(=O)N1CCC(C(=O)NCc2ccccc2CN2CCCC2)CC1 | nt | nt | nt | nt | -1%
O=C(O)Cc1ccc2ocnc2c1 | 22µM* | 2% | 3 | -6% | 0%
O=C1Nc2ccc(NS(=O)(=O)c3cccs3)c3cccc1c23 | -22% | 3% | -56* | 8% | -1%
NNC(=O)CN1C(c2ccccc2Br)=Nc2ccc(Br)cc2C1c1ccccc1 (configuration not stated) | 4% | 4% | -38* | 0% | -1%
Cc1c2cnn(-c3ccccc3)c(=O)c2c(C)n1CC(=O)NCc1ccccc1 | 13%[76.3 µM] | nt | nt | nt | nt
CCOC(=O)C1(Cc2ccccc2C(F)(F)F)CCN(C(C)CCn2cccn2)CC1 (configuration not stated) | 4.5µM* | ? | -4 | 1% | 0%
N#C/C(=C1\C(=O)Nc2c(Cl)cc(Cl)cc21)c1nnc2n1CCCCC2 | 0% | -2% | -38* | 4% | 0%
COc1ccc(C2=Nn3c(nnc3-c3ccccc3O)SC2)cc1OC | nt | nt | 5 | 3% | nt
Cc1ccc(N(C)C)cc1 | nt | nt | nt | -11% | nt
CCOc1cc(/C=C2\C(=O)N(Cc3ccc(C)cc3)C(C)=C2C(=O)OC)ccc1O | 18µM* | 1% | -11 | 0% | 2%
CCOC(=O)c1[nH]c2ccccc2c1NC(=O)c1ccc(Br)cc1 | -8%[76.3 µM] | nt | nt | nt | nt
COc1ccccc1/C=C/C(=O)OC(C)CN1CCOCC1 (configuration not stated) | -1% | 8% | -45* | -2% | 0%
CC(=O)c1ccc(N2CCN(Cc3nc4ccccc4[nH]3)CC2)cc1 | -7% | nt | -1 | nt | 0%
CC(=O)c1ccc(NC(=O)OCCN2CCN(Cc3ccccc3)CCC2=O)cc1 | nt | nt | 1 | -1% | nt
Cc1cc(=O)n2nc(N3CCC(C(=O)Nc4ccc(Br)c(C)c4)CC3)sc2n1 | 12%[76.3 µM] | nt | nt | nt | nt
CC(=O)Nc1ccc(-c2csc(NC(=O)C3CC(=O)N(c4ccc5c(c4)OCCO5)C3)n2)cc1 (configuration not stated) | 0% | nt | -35* | 13% | 0%
CCNc1ncc2nc(C)c(=O)n(C)c2n1 | nt | nt | 0 | 20% | nt
COc1cccc(OCC(O)CN2CCC(CN3C(=O)c4cccc5cccc(c45)C3=O)CC2)c1 (configuration not stated) | 2% | -7% | -2 | 0% | 0%
Cc1ccc(NC(=O)Nc2sc(=S)n(C)c2C)cc1 | 25µM* | 0% | 1 | -7% | 0%
